This is an account of results in PubChem BioAssay AID1508625 (Wald Lab, School of Medicine, Case Western Reserve …, 2021).

The nature of the assay: enhancers of NK cell killing of ovarian tumor cells, primary screen, imaging, OVCAR3, primary NK cells, calcein-AM imaging (AID 1508625).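 Also: compound given to NK cells 16 h before adding targets at 1.5 to 1 ratio.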 The note with it: OVCAR3 lysis by primary NK cells, at 5 µM; z-score: measured here: robust Z-score, single-point normalisation.

For `Cc1ccc2c(c1)NCC(C(=O)O)O2` (stereo not given), the corrected activity, negative = more killing is -4.87% and the z-score is -1.31.

For `O=C1CC(c2ccc(Cl)cc2)CC2=C1C(c1cccc(F)c1)Nc1ccccc1N2` (stereo not given), the corrected activity, negative = more killing is -9.53% and the z-score is -2.95.

Consider `CN(C)c1ccc(C=C(C(=O)c2ccccc2)c2nc3ccccc3[nH]2)cc1`, for which the corrected activity, negative = more killing is -1.99% and the z-score was -1.03.

Take `Cc1cc(C)cc(-n2cnc3cc(C(=O)NC4CCCCCC4)ccc32)c1`: the corrected activity, negative = more killing is -4.5% and the z-score is -1.21.

Regarding `Cc1ccc(NC(=O)CSc2ccc(Nc3ccc(C)cc3)nn2)cc1`, the corrected activity, negative = more killing was -2.33% and the z-score was -0.695.

For `COc1ccccc1NC(=O)c1ccccc1NC(=O)c1ccc(F)cc1`, the corrected activity, negative = more killing is -2.61% and the z-score is -1.45.

`COc1ccc(Cn2c(=S)[nH]c3cc(C(=O)NCc4ccccc4Cl)ccc3c2=O)cc1`: the corrected activity, negative = more killing was -10.8% and the z-score was -3.45.

As to `COCCNC(=O)c1c[nH]c2ccc(S(=O)(=O)Nc3ccc4c(c3)OCCO4)cc2c1=O`, the corrected activity, negative = more killing is -5.25% and the z-score is -1.29.

As for `O=C(COc1ccccc1F)N1CCc2ccccc2C1`, the corrected activity, negative = more killing was -4.1% and the z-score was -1.68.

With `COc1ccc(N2C3=C(C(=O)CC(C)(C)C3)C(c3cccc(F)c3)C3=C2CC(C)(C)CC3=O)c(OC)c1`, the corrected activity, negative = more killing was -1.83% and the z-score was -0.581.

For `CCOC(=O)c1c(NC(=O)c2cc([N+](=O)[O-])ccc2N2CCCCCC2)sc2c1CCCC2`, the corrected activity, negative = more killing is -2.4% and the z-score is -0.744.

For the compound `OC(CN1CCN(C2c3ccccc3-c3ccccc32)CC1)Cn1c2ccccc2c2ccccc21` (stereo not given), the corrected activity, negative = more killing was -8.62% and the z-score is -1.82.

`Cc1cc(=O)n2[nH]c(C)cc2n1`: the corrected activity, negative = more killing was -3.27% and the z-score is -0.975.

With `Clc1ccc(OCCN2CCc3ccccc3C2)cc1`, the corrected activity, negative = more killing was -1.86% and the z-score was -1.03.

Consider `c1cc2c(cc1Nc1nc(-c3ccc(C4CCCCC4)cc3)cs1)OCO2`, for which the corrected activity, negative = more killing is 0.134% and the z-score is 0.0696.

Turning to `Cc1c(N=Cc2c[nH]c3ccccc23)cccc1[N+](=O)[O-]`, the corrected activity, negative = more killing is -2.05% and the z-score is -0.872.

As to `CC(=O)c1c(C(C)=O)c(C)n(-c2ccc(Cl)c(N)c2)c1C`, the corrected activity, negative = more killing was -6.08% and the z-score was -2.26.

Consider `COc1cc(OC)c(C=C2C(=O)NC(=S)N(c3ccc(Cl)cc3)C2=O)cc1Br`, for which the corrected activity, negative = more killing was -2.07% and the z-score is -1.07.

Take `Cc1cc(C)nc(N=C(N)Nc2cccc(F)c2)n1`: the corrected activity, negative = more killing is 0.14% and the z-score was 0.0433.

`CCOc1ccc2nc(NC(=O)CCC(=O)OCC(F)(F)F)sc2c1`: the corrected activity, negative = more killing was -3.74% and the z-score is -1.41.

For `COc1cccc(N2CCN(C(=O)Nc3ccc(F)cc3)CC2)c1`, the corrected activity, negative = more killing was -2.57% and the z-score was -1.43.

As for `CCCCOc1ccc(C(=O)N2CCN(C(=O)N(C)C)CC2)cc1`, the corrected activity, negative = more killing is -0.23% and the z-score was -0.128.

Regarding `CC(C)C(NC(=O)c1ccccc1)C(=O)NC1=NCCS1` (stereo not given), the corrected activity, negative = more killing was -2% and the z-score is -0.869.

Regarding `CCCCC(=O)NC(=S)Nc1ccc(Cl)c(C(=O)O)c1`, the corrected activity, negative = more killing was -4.41% and the z-score was -1.64.

As to `COc1ccc(Cn2c(=S)[nH]c3cc(C(=O)N4CCCCC4)ccc3c2=O)cc1`, the corrected activity, negative = more killing was -8.39% and the z-score is -2.67.

As to `O=C1C2C3CC(C(Br)C3Br)C2C(=O)N1c1cccc2ccccc12` (stereo not given), the corrected activity, negative = more killing was -3.98% and the z-score is -1.41.

In the case of `O=C1C2C(c3ccc([N+](=O)[O-])cc3)OC3(C(=O)c4ccccc4C3=O)C2C(=O)N1c1ccc(Cl)cc1` (stereo not given), the corrected activity, negative = more killing is -3.68% and the z-score is -1.14.

In the case of `Cc1ccc(-n2c(O)c(C=C3C=Nc4ccccc43)sc2=O)cc1`, the corrected activity, negative = more killing is -3.36% and the z-score is -1.74.

On to `O=c1oc(-c2ccc(Oc3ccc([N+](=O)[O-])cc3)cc2)nc2ccccc12`, for which the corrected activity, negative = more killing is -1.57% and the z-score was -0.62.

On to `COc1ccccc1C(=O)N1CCN(S(=O)(=O)c2ccc(C)cc2)CC1`, for which the corrected activity, negative = more killing was -3.03% and the z-score is -1.35.

On to `COc1ccccc1Nc1ncc(C(=O)N2CCC(Cc3ccccc3)CC2)c2ccccc12`, for which the corrected activity, negative = more killing was -5.51% and the z-score is -1.37.

For the compound `c1ccc(-c2ccccc2OCCN2CCNCC2)cc1`, the corrected activity, negative = more killing was 1.89% and the z-score is 1.05.

As for `CCCCNC(=O)c1c[nH]c2ccc(S(=O)(=O)Nc3cccc(SC)c3)cc2c1=O`, the corrected activity, negative = more killing is -1.92% and the z-score was -0.471.

Take `CCC(C)N1C(=O)c2ccccc2C1C(=O)NC1CCCCCC1` (stereo not given): the corrected activity, negative = more killing is -6.27% and the z-score is -1.78.

With `Cc1cccn2c(=O)c3cc(C(=O)N4CCCCCC4)sc3nc12`, the corrected activity, negative = more killing is -6.34% and the z-score was -1.8.

`Cn1c(SCc2c[nH]c3cc([N+](=O)[O-])ccc23)nc2sc3c(c2c1=O)CCCC3`: the corrected activity, negative = more killing is -1.25% and the z-score was -0.47.

`N#Cc1c2c(c(-n3ccnc3)n3c1nc1ccccc13)CCC2`: the corrected activity, negative = more killing was -2.49% and the z-score is -0.772.

With `COc1ccc2c(c1)c(C(C)=O)c(C)n2-c1ccccc1C`, the corrected activity, negative = more killing was -0.941% and the z-score was -0.487.

On to `COc1ccc(-n2c(=S)[nH]c3cc(C(=O)O)ccc3c2=O)cc1`, for which the corrected activity, negative = more killing is -5.11% and the z-score is -1.63.

Regarding `COc1cc2c(cc1NCc1ccccn1)oc1ccccc12`, the corrected activity, negative = more killing is -2.51% and the z-score is -1.12.

In the case of `CCN(c1ccccc1C(=O)O)S(=O)(=O)c1cccc2nsnc12`, the corrected activity, negative = more killing was -4.09% and the z-score was -1.22.

`CC(=O)CSc1nc(-c2cccs2)cc(C(F)(F)F)c1C#N`: the corrected activity, negative = more killing was -1.56% and the z-score was -0.485.

Regarding `O=C1C2C3C=CC(CC3)C2C(=O)N1c1ccccc1[N+](=O)[O-]` (stereo not given), the corrected activity, negative = more killing is -2.44% and the z-score is -1.04.

In the case of `Clc1ccccc1[C@@H]1Nc2ccccc2[C@@H]2C=CC[C@@H]21`, the corrected activity, negative = more killing was -1.75% and the z-score is -0.523.

For the compound `COc1ccc(-c2ccc3c(N)c(C(=O)Nc4ccc(C(C)=O)cc4)sc3n2)cc1`, the corrected activity, negative = more killing is -4.48% and the z-score is -1.34.

On to `Cc1nc2ccccc2n1Cc1cccc2ccccc12`, for which the corrected activity, negative = more killing is -3.88% and the z-score is -2.01.

For the compound `CCc1ccc(N2C(=O)CSC2c2ccc(Br)cc2)cc1` (stereo not given), the corrected activity, negative = more killing was -3.8% and the z-score was -1.62.

For `CCOc1ccc(OCC(=O)NC(C)C)cc1`, the corrected activity, negative = more killing was -5.07% and the z-score was -2.82.

On to `CN(C(=O)Cn1ncc2c(=O)oc3ccccc3c21)c1ccc(Br)cc1`, for which the corrected activity, negative = more killing was -6.99% and the z-score was -1.72.

`COc1cc(C(=S)N2CCCCC2)ccc1OC(=O)c1ccc(C)cc1`: the corrected activity, negative = more killing is -4.49% and the z-score was -1.39.

For the compound `COc1ccc(-c2ccc3c(N)c(C(=O)NCc4ccc(C(F)(F)F)cc4)sc3n2)cc1`, the corrected activity, negative = more killing was -1.13% and the z-score is -0.339.

Regarding `O=C1C(=O)N(Cc2cccnc2)C(c2ccccc2)C1=C(O)c1ccc(F)cc1` (stereo not given), the corrected activity, negative = more killing is -1.93% and the z-score is -0.837.

With `COc1ccc(C2Nc3ccccc3NC3=C2C(=O)CC(c2ccco2)C3)cc1` (stereo not given), the corrected activity, negative = more killing is -2.08% and the z-score was -0.853.

Take `O=C(Nc1nc(-c2ccc([N+](=O)[O-])cc2)cs1)c1ccccc1F`: the corrected activity, negative = more killing is -1.2% and the z-score is -0.252.

Take `Cc1ccccc1-c1n[nH]c(=S)o1`: the corrected activity, negative = more killing was -4.65% and the z-score was -1.65.

Turning to `O=C1C2C3C=CC(C3)C2C(=O)N1CCCO` (stereo not given), the corrected activity, negative = more killing is -1% and the z-score is -0.311.

`O=C(Cn1cnc2sc3c(c2c1=O)CCCC3)NCCCC(=O)Nc1ccccc1F`: the corrected activity, negative = more killing was -3.19% and the z-score was -1.01.

Consider `O=C(O)c1ccc(S(=O)(=O)c2ccc3c(c2)C(=O)N(CC2CCCO2)C3=O)cc1` (stereo not given), for which the corrected activity, negative = more killing was 0.388% and the z-score was 0.146.

`COc1ccc(CNC(=O)CSc2nc3cc(C(F)(F)F)ccc3s2)cc1`: the corrected activity, negative = more killing was -4.55% and the z-score is -2.53.

`CN1CCc2c(sc3c2C(=O)NC(c2cccc(OCc4ccccc4)c2)N3)C1` (stereo not given): the corrected activity, negative = more killing was -3.2% and the z-score is -0.991.

Turning to `O=C(Nc1cccc(-c2nc3ccccc3o2)c1)C1CCCCC1`, the corrected activity, negative = more killing was -2.15% and the z-score was -0.667.

As for `CC1=NN(C(=O)C(C)C)C(O)(c2ccccc2)C1` (stereo not given), the corrected activity, negative = more killing is -7.14% and the z-score was -3.83.

For `CCN(CC)c1ccc(C=NS(=O)(=O)c2ccc(C)cc2)cc1`, the corrected activity, negative = more killing was -5.15% and the z-score was -2.76.

Regarding `COCCOC(=O)C1=C(C)N(C)C(=O)NC1c1ccccc1Cl` (stereo not given), the corrected activity, negative = more killing is -3.72% and the z-score is -1.32.

On to `CCOC(=O)c1c(NC(=O)c2ccc(C(=O)c3ccccc3)cc2)sc2c1CCCC2`, for which the corrected activity, negative = more killing is -3.96% and the z-score was -0.836.

`CCc1ccc(NC(=O)CCNC(=O)Cn2cnc3ccccc3c2=O)cc1`: the corrected activity, negative = more killing was 0.879% and the z-score is 0.279.

`O=C(Oc1ccc(C(=S)N2CCCCC2)cc1)c1ccccc1`: the corrected activity, negative = more killing is -2.77% and the z-score is -0.857.

Take `CCOc1ccc(C2C(=C(O)c3ccc(Cl)cc3)C(=O)C(=O)N2c2nc3ccccc3s2)cc1` (stereo not given): the corrected activity, negative = more killing was -4.47% and the z-score is -1.71.

`Cc1cc(Cl)nc(Cl)c1C(=O)O`: the corrected activity, negative = more killing is 0.175% and the z-score is 0.0658.

For the compound `O=C1C(=Cc2ccccc2)SC(=S)N1C1CCS(=O)(=O)C1` (stereo not given), the corrected activity, negative = more killing was -2.25% and the z-score is -0.887.

With `Cc1ccc(-c2sc3nc(-c4ccccc4)ccc3c2N)c(C)c1`, the corrected activity, negative = more killing is -3.23% and the z-score was -1.23.

As for `O=[N+]([O-])c1ccc(N2CCCCC2)cc1NCCc1ccccc1`, the corrected activity, negative = more killing is -2.78% and the z-score was -0.86.

As for `COc1ccc(C(O)=C2C(=O)C(=O)N(CCN3CCNCC3)C2c2ccc(OC)cc2)cc1` (stereo not given), the corrected activity, negative = more killing is -4.32% and the z-score is -1.87.

As to `CCCCSc1nc2c([nH]c3ccccc32)c(=O)n1-c1ccc(F)cc1`, the corrected activity, negative = more killing is -4.96% and the z-score is -1.23.

As for `O=C(O)CN1C(=O)c2cccc3c(Br)ccc1c23`, the corrected activity, negative = more killing was -4.58% and the z-score was -2.46.

As for `O=C(CNc1ccc(Br)cc1)c1ccccc1`, the corrected activity, negative = more killing was -3.77% and the z-score is -1.4.

In the case of `Cc1nc2sccn2c1C(=O)NN=Cc1ccc(C(C)C)cc1`, the corrected activity, negative = more killing was -4.02% and the z-score was -1.71.

On to `CN(C(=O)c1cnc2n(c1=O)CCS2)c1ccccc1`, for which the corrected activity, negative = more killing was -7.51% and the z-score was -2.39.

For the compound `O=S(=O)(c1ccc(Br)c2nsnc12)N1CCC(Cc2ccccc2)CC1`, the corrected activity, negative = more killing is -3.43% and the z-score is -1.06.

For `O=C(Nc1ccc2c(c1)OCCO2)c1cc2cc3ccc(Cl)cc3nc2o1`, the corrected activity, negative = more killing was -3.48% and the z-score is -0.854.
